Most compounds without a hit are left out; they make up all but 12% or so of the library.
NS1 inh: blocks influenza NS1 protein function; Potency, µM (highest dose often 46.1 µM), for the others: at the top dose activity, positive = more growth; 270,000 tested, 0.4% active; note: potency is the fitted concentration of half-maximal effect; actives are rising curves; nearly all actives have a fitted effect of over 50% in size
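OD600 was taken as the measure of yeast growth restored by compound in an NS1-expressing S. cerevisiae strain. Cells had been washed out of glucose medium and diluted 1:100 into galactose -URA medium, pH 6.0.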
CHX counter: counter-screen hit for Shiga toxin inhibitors, cycloheximide; cell reporter, cycloheximide protein synthesis inhibition counterscreen; max response, %; 300,000 tested, 12% active; in the data active = max response mostly above about 13%, no sharp cut-off; inactive = mostly below about 14%; note: read at 38.3 µM for the half of the compounds with a filed dose; 0% is about no effect
Shiga toxin inh: inhibitors of Shiga toxin in Vero cells. Vero cells, Shiga toxin protein synthesis inhibition reporter. inhibition, % at 38.7 µM. 290,000 tested, 9.2% active. AID 2315; in the data active = inhibition mostly above about 28%, no sharp cut-off; inactive = mostly below about 43%; note: 0% is about no effect
SARS PLP yeast: blocks SARS-CoV papain-like protease in a yeast assay. S. cerevisiae expressing SARS-CoV PLpro, growth rescue. Potency, µM (titrated, usually from 32.9 µM), for inactives: top-dose activity, positive = growth rescue, hits mostly activators. 330,000 tested, 0.19% active. AID 485353; note: potency is the fitted concentration of half-maximal effect; 0% is about no effect; nearly all actives have a fitted effect of over 55% in size
* = called active by the depositor; i = inactive; . = no result shown; [ ] = dose if it differs, or a comment. Unless noted, calls come from the whole dose curve.

SMILES	NS1 inh	CHX counter	Shiga toxin inh	SARS PLP yeast
CC[C@]1(C(=O)OC)[C@H]2C(=O)N(C)C(=O)[C@H]2[C@H]2CN=C(SCC3CC3)N21	.	.	.	9%
COc1ccc(S(=O)(=O)N2CCC(C(=O)NCCN3CCOCC3)CC2)cc1	-5%	-2	-8	-5%
CC(NC(=O)COC(=O)c1ccc[nH]c1=O)c1ccccc1 (configuration not stated)	.	.	.	0%
COc1ccc(S(=O)(=O)N2CCC(C(=O)N[C@@H](C)C(=O)N3CCCCCC3)CC2)cc1	0%	-6	-2	3%
Cc1cccc(C(=O)N2N=C(c3ccc(NS(C)(=O)=O)cc3)CC2c2cccs2)c1 (configuration not stated)	17%	-3	-5	0%
C=CCNC(=O)c1c2c(nc3ccccc13)-c1ccccc1CC2	-6%	-5	-10	-8%
O=S(=O)(c1ccc(Br)cc1)c1nc(-c2ccco2)oc1NCC1CCCO1 (configuration not stated)	.	3	16	-3%
Cn1c(CSc2nc3ccccc3s2)n[nH]c1=S	-5%	15*	18	2%
COc1ccc2nc3cccc(OC)c3nc2c1	.	44*	63*	-5%
CC(C)(C)C1CCc2c(sc(NC(=O)c3ccncc3)c2C(N)=O)C1 (configuration not stated)	19%	16*	11	1%
Cc1nc(NC(=O)CCc2ccccc2)sc1C	21%	40*	68*	4%
CNC(=S)N(Cc1ccc(OC)cc1)Cc1cc2cccc(C)c2[nH]c1=O	-2%	-5	-20	0%
COc1ccc(OCc2cc(C(=O)N(C)Cc3cc(C)no3)no2)c(Cl)c1	-6%	72*	99*	-2%
CCN(C(=O)COC(=O)c1cc(S(=O)(=O)N2CCOCC2)ccc1F)C1CCS(=O)(=O)C1 (configuration not stated)	.	.	.	2%
COc1ccc(C(=O)C2CCCN(C(=O)c3ccccc3C(C)=O)C2)cc1F (configuration not stated)	6%	30*	54	0%
CNc1ccc2nc3ccccc3[n+](C)c2c1	0%	35*	67*	-5%
Cc1c(-n2c(SCC(=O)C(C)(C)C)nc3ccccc3c2=O)c(=O)n(-c2ccccc2)n1C	.	8	-5	-3%
CCOc1ccc(S(=O)(=O)NC2CC2)cc1C(N)=O	8%	-2	22	-1%
O=c1oc2ccc3ccccc3c2cc1-c1nnc(-c2ccccc2)o1	-52%	42*	19	0%
COC(=O)c1cccc(-c2ccc(/C=N/N3C(=O)C4C5C=CC(C6CC56)C4C3=O)o2)c1 (configuration not stated)	1%	9	26	-1%
Cc1cccc(NC(=O)c2cc3ccccc3o2)c1	-35%	50*	95*	-53%
COc1ccc(-n2c(=O)c3ccccc3n(Cc3ccccc3F)c2=O)cc1OC	.	1	28	-2%
O=C(OCc1cccc(F)c1)c1cc2ccccc2cc1O	-3%	-2	.	-2%
O=C(CCc1nnc(CCCc2ccccc2)o1)NCCc1ccco1	-2%	43*	74*	-1%
Cc1cc(NC(=O)Nc2ccc(Cl)cc2)n(C)n1	-5%	14	15	-1%
SMILES	NS1 inh	CHX counter	Shiga toxin inh	SARS PLP yeast
O=C1c2ccccc2C(Nc2ccc3c(c2)OCO3)N1Cc1ccco1 (configuration not stated)	-34%	10	21*	4%
COC(=O)c1cc(NC(=O)C2(S(=O)(=O)c3ccc(C)cc3)CC2)cc(C(=O)OC)c1	18%	-3	-2	11%
CCCCCN(C(=O)CCC(=O)OCCOc1ccc(OCC)cc1)c1c(N)n(CCCC)c(=O)[nH]c1=O	.	.	.	5%
Cc1ccc(C(=O)N=c2sccn2C)cc1C	-7%	-2	-16	-2%
COc1cccc(C(=O)Nc2nc3c(c(=O)[nH]2)CCCC3)c1	-15%	20*	18	-10%
Cc1cccnc1CN1CCN(Cc2nc(C(c3ccccc3)c3ccccc3)no2)CC1	-4%	-1	-19	-1%
COc1ccccc1CN1CC(C(=O)NCc2cc(F)cc(C(F)(F)F)c2)CCC1=O (configuration not stated)	-1%	1	-8	-4%
CC(=O)Nc1cccc(C(=O)N/N=C/c2ccc(C)o2)c1	.	11	17	3%
Cc1cc(C(=O)NNC(=O)/C=C/c2ccc(F)cc2)c(C)o1	6%	-1	25	16%
CC#CCc1cc2ccccc2c(=O)o1	5%	5.2*	12	10%
COc1ccccc1NC(=O)/C=C\c1ccco1	-2%	41*	68*	-1%
Cn1c(SCC(=O)OC2CCCCC2)nnc1-c1ccco1	2%	16*	16	19%
CCOc1ccc(CCNC(=O)C2CC(=O)N(c3ccc4c(c3)OCCO4)C2)cc1OCC (configuration not stated)	.	.	.	0%
COc1cc2[nH]c(C(=O)Nc3ccc4c(c3)OCCO4)cc2c(OC)c1OC	-6%	40*	91*	-2%

Assay outcomes (PubChem BioAssay)
